Compound activity as filed in PubChem BioAssay.
L3MBTL1 inh: blocks human L3MBTL1; Potency, µM (top dose mostly 57.1 µM), without a hit: top-dose activity, negative = inhibition, hits mostly inhibitors; AID 485360; AlphaScreen L3MBTL1–H3K9me1 peptide binding; 230,000 tested, 0.66% active; also: potency is read from the fitted curve at half-maximal effect; % is scaled to controls: 0 for no effect and ±100 for the full control effect; nearly all actives have a fitted effect of over 60% in size
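Read-out is AlphaScreen signal from streptavidin donor and nickel chelate acceptor beads (10 ug/mL final each) bridging L3MBTL1 (50 nM) and biotinylated K9-monomethylated H3(1-15) peptide (75 nM), after 30 min compound exposure at room temperature.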
G9a inh-1: G9a (human) methyltransferase inhibition; Q96KQ7; G9a H3K9 monomethylation, AlphaScreen, 2 h; Potency, µM (highest dose often 102 µM), for the others: top-dose activity, negative = inhibition, hits mostly inhibitors; 350,000 tested, 8.8% active; AID 504332; also: potency is read from the fitted curve at half-maximal effect; % is scaled to controls: 0 for no effect and ±100 for the full control effect; nearly all actives have a fitted effect of over 75% in size
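AlphaScreen read-out: biotin-H3K9 peptide (500 nM) methylation by 20 nM enzyme with 20 uM SAM, 2 h at room temperature after 15 min compound preincubation; anti-monomethyl H3K9 antibody plus donor/acceptor beads, 10 min dark.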
JMJD2A Tudor inh: blocks the human JMJD2A Tudor domain; O75164; AlphaScreen JMJD2A-Tudor / H3K4me3 peptide binding; Potency, µM (top dose mostly 114 µM), for the others: top-dose activity change, negative = inhibition, most hits filed as inhibitors; 390,000 tested, 4.4% active; AID 504339; also: potency is read from the fitted curve at half-maximal effect; % is scaled to controls: 0 for no effect and ±100 for the full control effect; nearly all actives have a fitted effect of over 50% in size
BAZ2B inh: blocks human BAZ2B; Q9UIF8; AlphaScreen BAZ2B-H3K14Ac peptide displacement; Potency, µM (titrated, usually from 114 µM), inactives show at the highest dose activity change, negative = inhibition, usual class: inhibitors; 360,000 tested, 4.4% active; AID 504333; also: potency is read from the fitted curve at half-maximal effect; % is scaled to controls: 0 for no effect and ±100 for the full control effect; nearly all actives have a fitted effect of over 60% in size
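Multi-concentration screen (max 110 uM) measuring displacement of acetylated histone H3 peptide from BAZ2B by AlphaScreen, using 50 nM protein, 50 nM peptide and 10 ug/mL streptavidin donor plus Ni-chelate acceptor beads.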
PI5P4K alpha inh: PI5P4K alpha (human) kinase inhibition. P48426. PI5P4Kalpha enzyme, ADP-Glo luminescence, 60 min; active compounds read low. max response, %. 330,000 tested, 1.2% active; active = max response of -50% or lower; inconclusive = between -30% and -50%; inactive = -30% or higher; also: value at the top dose of about 77 µM; % is scaled to controls: 0 for no effect and ±100 for the full control effect
Target sequence (P48426 whole entry, looked up): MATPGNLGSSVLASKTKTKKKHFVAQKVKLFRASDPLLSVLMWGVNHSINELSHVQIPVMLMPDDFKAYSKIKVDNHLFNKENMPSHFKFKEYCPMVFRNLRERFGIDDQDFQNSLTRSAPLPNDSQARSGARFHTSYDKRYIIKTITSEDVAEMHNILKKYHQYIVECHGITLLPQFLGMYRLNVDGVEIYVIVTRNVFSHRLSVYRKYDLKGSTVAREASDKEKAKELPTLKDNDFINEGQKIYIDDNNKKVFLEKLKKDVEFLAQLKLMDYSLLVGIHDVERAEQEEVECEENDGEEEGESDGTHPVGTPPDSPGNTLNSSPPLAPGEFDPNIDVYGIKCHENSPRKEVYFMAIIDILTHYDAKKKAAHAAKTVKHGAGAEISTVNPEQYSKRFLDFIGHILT
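Single end-point luminescence (ADP-Glo) quantified ADP from PI5P4Kalpha turnover; ATP 5 microM final, 1 h at RT, 0.1% CHAPS and 0.28 mM EGTA in HEPES pH 7.4.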
HP1b chromo inh: HP1-beta chromodomain-methylated histone interaction inhibition | P83916 | AlphaScreen HP1-beta / biotin-H3K9me3 peptide binding | Potency, µM (doses to about 114 µM), inactives show at the highest dose activity change, negative = inhibition, actives largely listed as inhibitors | 390,000 tested, 0.56% active | AID 540317; also: potency is read from the fitted curve at half-maximal effect; nearly all actives have a fitted effect of over 70% in size
Target sequence (P83916 whole entry, looked up): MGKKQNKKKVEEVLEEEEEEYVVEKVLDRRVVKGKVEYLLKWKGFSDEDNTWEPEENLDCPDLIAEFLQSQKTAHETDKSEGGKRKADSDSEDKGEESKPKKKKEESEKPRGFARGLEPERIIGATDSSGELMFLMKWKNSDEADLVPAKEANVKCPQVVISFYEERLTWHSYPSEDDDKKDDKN
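HP1-beta protein (50 nM final) preincubated 30 min at room temperature with biotinylated H3(1-18)K9me3 peptide (50 nM) in PBS pH 7.4, 0.01% Tween-20, then compound added for 30 min. AlphaScreen streptavidin donor/nickel chelate acceptor beads (10 ug/mL final), 30 min dark, luminescence read.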
JMJD2E inh-1: JMJD2E demethylase inhibition by 8HQ compounds; shares compounds with BAZ2B inh; JMJD2E demethylase, FDH-coupled NADH fluorescence; Potency, µM (titrated, usually from 57 µM), without a hit: at the top dose activity, negative = inhibition, usual class: inhibitors; 130 tested, 89% active
ME-1 prolif: reduces ME-1 leukemia cell proliferation; shares compounds with BAZ2B inh; ME-1 cell proliferation, ATP luminescence, 48 h; Potency, µM (titrated, usually from 56.1 µM), for the others: at the top dose activity change, negative = inhibition, usual class: inhibitors; 140 tested, 20% active; AID 504370
JMJD2E inh-2: confirmation of inhibitors of human JMJD2E demethylase. shares compounds with JMJD2A Tudor inh. Recombinant JMJD2E, FDH-coupled NADH fluorescence (FDH is formaldehyde dehydrogenase). Potency, µM (top dose mostly 56.8 µM), without a hit: top-dose activity change, negative = inhibition, hits mostly inhibitors. 140 tested, 93% active
FDH inh: counter-screen for JMJD2E inhibitors: Pseudomonas putida formaldehyde dehydrogenase; 140 tested, 10% active; AID 2680; shares compounds with JMJD2A Tudor inh; Potency, µM (top dose mostly 56.7 µM), for the others: at the top dose activity, negative = inhibition, hits mostly inhibitors; FDH enzyme assay, NADH fluorescence kinetic
G9a inh-2: confirmation of human histone methyltransferase G9a inhibitors; shares compounds with JMJD2A Tudor inh; G9a H3K9 monomethylation, AlphaScreen, 2 h; Potency, µM, hits mostly inhibitors; 370 tested, 89% active; AID 588344; also: potency is read from the fitted curve at half-maximal effect; nearly all actives have a fitted effect of over 65% in size
ADP-Glo counter: counter-screen for PI5P4K inhibitors: ADP-Glo detection interference, no enzyme. Potency, µM (titrated, usually from 76.9 µM), inactives show at the highest dose activity change, negative = inhibition, usual class: inhibitors. shares compounds with PI5P4K alpha inh. ADP-Glo detection counter-screen, luciferase luminescence, no enzyme. 1,100 tested, under 10 active
Numbers without * were called inactive; u = inconclusive; x = no result given; ! = not active in a repeat; [ ] = remark or other dose. Shown are actives, neighbours in structure and some others; about 11% of the full set was active somewhere. Unless noted, calls follow the shape of the dose curve; as a rule, active = well fitted curve in the direction sought with a large enough effect; inconclusive = small, poorly fitted or top-dose-only effect, or another doubt; inactive = no such curve, though single readings can be large; an effect the other way counts as inactive or inconclusive.

SMILES	L3MBTL1 inh	G9a inh-1	JMJD2A Tudor inh	BAZ2B inh	PI5P4K alpha inh	HP1b chromo inh	G9a inh-2	others
CN(C)c1ccc(C=C2C(=O)NC(=O)NC2=O)cc1[N+](=O)[O-]	-10%	u	-14%[11.4 µM]	x	u	11%	x
COc1ccc(CN2CCN(Cc3ccccc3OC)CC2)cc1	x	2µM*	4µM*	25µM*	0	u	3.6*
COc1ccc(C(=O)C2CCCN(Cc3ccon3)C2)c(OC)c1 (stereo unspecified)	-4%	2%	-30%	-4%	-84*	9%	x	ADP-Glo counter=2%
COc1cccc(/C=C/c2nc3ccccc3c(=O)n2-c2ccc(Cl)cc2)c1OC	x	6%[59 µM]	-16%	2%	x	30%	x
CC(C)CN1CC[C@@]2(CCCN(C(=O)Oc3ccccc3)C2)C1	x	6%[12.7 µM]	x	x	x	x	x
C[C@@]12CC[C@H](O)C[C@@H]1CC[C@H]1[C@@H]2C[C@@H](O)[C@]2(C)[C@@H](C3=CC(=O)OC3)CC[C@]12O	x	10%[21.5 µM]	x	x	x	x	x
Cc1cc(O)c(CN2CCN(c3ccccc3)CC2)cc1C	x	22%[12.7 µM]	-17%	-1%	2	34%	x
CC1Cc2ccccc2N1Cc1cccc(S(=O)(=O)N(C)C)c1 (stereo unspecified)	x	-8%[2.33 µM]	u	u	-1	u	x
CN(C)c1ccc(NC(=O)Oc2ccccc2)cc1	x	1.6µM*	u	45µM*	-16	-40%	1.4*
CCCCc1ccc(NC(=O)c2ccc3c(c2)CCN3S(=O)(=O)CC)cc1	x	u	u	u	x	-1%	x
CC1/C=C/C=C/CC/C=C/C=C/C=C/C=C/C(OC2OC(C)C(O)C(N)C2O)CC2O[C@](O)(CC(O)C(O)CCC(O)CC(O)CC(O)CC(=O)OC(C)C(C)C1O)CC(O)C2C(=O)O (stereo partly specified)	x	-15%[2.33 µM]	x	x	x	x	x
COc1ccc(CCNCc2ccncc2)cc1OC	x	2.5µM*	11µM*	50µM*	x	u	45*
CCC(=O)Oc1ccc(C(=O)Nc2cccc(C(=O)c3ccccc3)c2)cc1	0%	45%[59 µM]	3%	u	-67*	11%	x	ADP-Glo counter=3%
CC(C)[C@@]1(NC(=O)[C@H]2CC3c4cccc5[nH]cc(c45)C[C@H]3N(C)C2)O[C@@]2(O)C3CCCN3C(=O)[C@@H](Cc3ccccc3)N2C1=O (stereo partly specified)	x	13µM*!	x	x	x	x	x	ME-1 prolif=u
N#CC1c2ccccc2-n2nncc2CN1Cc1cc(Cl)cc(Cl)c1 (stereo unspecified)	x	x	-18%	x	-60*	46%	x	ADP-Glo counter=-9%
COc1ccc(OCC(=O)N2CCN(Cc3cccc(OC)c3OC)CC2)cc1	x	2µM*	7.9µM*	50µM*	x	u	29*
Oc1cccc2cc(N3CCNCC3)cnc12	x	x	x	x	x	x	x	JMJD2E inh-1=u;JMJD2E inh-2=u;FDH inh=0%
CN(CC(=O)N[C@H](CO)Cc1ccccc1)C(=O)[C@H](CCS(C)=O)NC(=O)[C@@H](N)Cc1ccc(O)cc1 (stereo partly specified)	x	44%[59 µM]	x	x	x	x	x
Cc1cccc(N2C(=O)NC(=O)/C(=C\c3ccc4c(c3)CCCN4Cc3ccccc3)C2=O)c1	-9%	u	-24%	u	u	15%	x
Cc1cccc(OCC(=O)N2CCN(Cc3ccncc3)CC2)c1	x	2.5µM*	1.3µM*	18µM*	-8	-40%	8.9*
